High-throughput results: PubChem, National Center for Advancing Translational Sciences (NCATS)
Nrf2 ARE act = qHTS of Nrf2 Activators; Potency, µM (highest dose often 46.1 µM), hits mostly activators; AREc32 ARE-luciferase reporter (MCF7-derived line), luminescence, 24 h; hit rate 0.31% among 410,000; note: nearly all actives have a fitted effect of over 65% in size
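Cells of the AREc32 ARE-luciferase line are plated in OPTI-MEM containing 5% FBS and left overnight at 37 deg C. Compounds are pinned in, incubation continues 24 hr, and firefly luciferase signal is then measured.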
TGFb inhibitor = qHTS for Inhibitors of TGF-b; HepG2 CAGA-GFP TGF-b/SMAD3 reporter, GFP fluorescence, 18 h; TGF-beta stimulated, 500 pg/mL final; Potency, µM (doses to about 46.1 µM), actives largely listed as inhibitors; hit rate 1.2% among 410,000; AID 588855, 2011; note: nearly all actives have a fitted effect of over 65% in size
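Using HEPG2 CAGA-GFP reporter cells at 1000 cells/well, we pinned test compounds, stimulated with recombinant TGF-beta (500 pg/mL final) and measured total well GFP after 18 h.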
A549 tox = Nrf2 qHTS screen for inhibitors: counterscreen for cytotoxicity. AID 504648, 2011. Potency, µM (titrated, usually from 46 µM), most hits filed as inhibitors. A549 ARE-Fluc cells, CellTiter-Fluor viability, 18-24 h. hit rate 0.16% among 390,000
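A549 ARE_Fluc cells in 5% FBS OPTI-MEM were exposed to compounds in concentration-response for 18-24 h at 37 deg C. Viability was read by CellTiter-Fluor fluorescence (Ex 405/Em 525) after 30 min, before the luciferase read.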
HepG2 viability = qHTS for Inhibitors of TGF-b: Cytotox Counterscreen; HepG2 CAGA-GFP viability, ATP luminescence, 18 h; Potency, µM (titrated, usually from 46.1 µM), actives largely listed as cytotoxic; hit rate 0.76% among 410,000; AID 588856, 2011
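CellTiter-Glo luminescence gave cytotoxicity after 18 hours at 37 degrees C. The cells were HepG2 CAGA-GFP in 1% FBS DMEM, stimulated with 500 pg/mL TGF-beta after compound addition. %Activity was normalised to no-cell wells (complete cell-killing) and DMSO (no toxicity), and curves were fitted and classified.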
Nrf2 block = Nrf2 qHTS screen for inhibitors; A549 ARE-Fluc reporter, luciferase luminescence, 18-24 h; Potency, µM (titrated, usually from 46 µM), actives largely listed as inhibitors; hit rate 2.1% among 360,000; AID 504444, 2011; note: nearly all actives have a fitted effect of over 60% in size
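Concentration-response testing used A549 ARE_Fluc cells at 5000 cells/well. Following an 18-24 h compound incubation, viability was read by fluorescence (Ex 405/Em 525) and luciferase output by luminescence.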
Of the large screens only hits and unclear results are named; the others gave an inactive call; ! = repeats disagree. The list is not random: actives were taken first. Their share in the collection is about 3.6%. Calls come from the whole dose curve; as a rule, active = well fitted curve in the direction sought with a large enough effect; inconclusive = small, poorly fitted or top-dose-only effect, or another doubt; inactive = no such curve, though single readings can be large; an effect the other way counts as inactive or inconclusive.

CCOC(=O)c1sc(=S)n(C)c1NC(=O)c1ccc(F)cc1	Nrf2 block 23.1µM
Cc1cccc(NC(=O)c2cc3n(n2)C(C(F)(F)F)CC(c2ccc4c(c2)OCO4)N3)c1 (centres undefined)	none (no result: Nrf2 block)
CCOC(=O)N1CCC(Nc2ncnc3c2cnn3-c2ccccc2)CC1	Nrf2 block 16.4µM
CCOC(=O)Cc1ccc(NC(=O)Nc2nnc(N3CCCCC3C)s2)cc1 (centres undefined)	TGFb inhibitor 11µM, A549 tox inconclusive, Nrf2 block 21µM
O=C1c2cccc(OCc3ccc(F)cc3)c2CCN1Cc1ccccc1	TGFb inhibitor 18µM, Nrf2 block inconclusive
C/C=C1\COC(C(=O)NCc2ccccc2)(C(F)(F)F)C=C1C=C(C)C (centres undefined)	TGFb inhibitor 11µM!
O=C(NCc1cc(C(F)(F)F)ccc1Cl)c1cccc2c1C(=O)c1ccc(N3CCCCC3)cc1S2(=O)=O	none
N/C(=N\OC(=O)c1ccccc1Cl)c1ccncc1	Nrf2 ARE act 8.9µM, Nrf2 block inconclusive
Cc1cccc(C)c1-c1ccc(CN2C(CC(C)C)C(=O)N(Cc3cn(CC4CCCCC4)nn3)CCS2(=O)=O)cc1 (centres undefined)	TGFb inhibitor inconclusive, HepG2 viability 11µM, Nrf2 block inconclusive
Cc1ccc(S(=O)(=O)N2CCCc3cc(NS(=O)(=O)c4cccc(Cl)c4)ccc32)cc1	TGFb inhibitor 10µM, A549 tox inconclusive (no result: Nrf2 block)
CC(=O)Nc1ccc(-c2csc(NC(=O)Cc3cccc(F)c3)n2)cc1	Nrf2 block 20.6µM
COc1ccccc1C(=O)N1CCN(Cc2ccc3c(c2)OCO3)CC1	none
Cc1sc(NC(=O)c2ccco2)c(C(c2cccnc2)N2CCN(CCO)CC2)c1C (centres undefined)	none
O=C(Nc1ccc(Br)cc1F)C1CCN(c2nnc(-n3cccc3)s2)CC1	none
CC1CCN(CC(CS(=O)(=O)c2ccc([N+](=O)[O-])cc2)N2CCC(C)CC2)CC1 (centres undefined)	A549 tox inconclusive, Nrf2 block 23µM
COc1ccc(C2=Nn3c(nnc3-c3ccccc3Cl)SC2)cc1OC1CCOC1 (centres undefined)	none
O=C(CSc1nc(-c2ccco2)nc2cc(=O)[nH]n12)Nc1ccccc1Cl	Nrf2 ARE act 14µM
Cc1ccc(NC(=O)CSc2ccccc2NC(=O)c2ccccc2)cc1Cl	Nrf2 block inconclusive
CCCN(Cc1ccccc1)C(=S)Nc1cccc(C(F)(F)F)c1	TGFb inhibitor inconclusive, Nrf2 block 20.6µM
O=C(NC(Cc1c[nH]c2ccccc12)C(=O)Nc1ccc(F)c([N+](=O)[O-])c1)c1cccs1 (centres undefined)	Nrf2 block inconclusive
CCN1C(=O)[C@H]2[C@@H](c3ccc(SC4CCCCC4)cc3)N[C@@](CC(C)C)(C(=O)OC)[C@H]2C1=O	Nrf2 block 21µM
COc1ccc(NC(=O)c2cc3n(n2)C(C(F)(F)F)CC(c2ccc4c(c2)OCO4)N3)cc1OC (centres undefined)	Nrf2 block 23µM
Cc1ccc(-c2csc3ncnc(N4CCN(C(=O)c5ccco5)CC4)c23)cc1	TGFb inhibitor inconclusive
CCOC(=O)c1nc(NNC(C)=O)sc1C	none
CCOC(=O)Cc1nnc(NC(=O)Nc2ccccc2)s1	none
CCCCCCCCCC[n+]1cccc(Br)c1	TGFb inhibitor inconclusive (no result: Nrf2 ARE act, A549 tox, Nrf2 block)
CC1CC(C)CN(C(=O)c2ccc(-c3ccc([N+](=O)[O-])cc3)o2)C1 (centres undefined)	none
N=c1c2c(n(Cc3ccc(F)cc3)c3c1CCC3)CCC2	Nrf2 block inconclusive
O=C(NCCc1ccccc1)/C(=C\c1ccccc1)NC(=O)c1ccco1	none
CCN(CC)CCOC(=O)c1ccc(NC(=O)c2cc3c(s2)-c2ccccc2OC3)cc1	TGFb inhibitor 11µM, A549 tox inconclusive, HepG2 viability 10µM, Nrf2 block inconclusive
COc1ccc(N2CCN(C(=O)Nc3cccc(C(F)(F)F)c3)CC2)cc1	Nrf2 block 21µM
COc1cc(/C=N/N=C(N)N)ccc1OCc1ccc(Cl)cc1	TGFb inhibitor inconclusive, HepG2 viability 10µM, Nrf2 block inconclusive
COc1ccccc1NC1=C(NC(C)=O)C(=O)c2ccccc2C1=O	TGFb inhibitor 14µM
Oc1ccc2ccccc2c1/C=N/Nc1nnc(-c2ncc[nH]2)c2ccccc12	TGFb inhibitor inconclusive, Nrf2 block 5.2µM (no result: A549 tox)
COc1ccccc1OC(=O)c1cc(Cl)nc2ccccc12	none
CC[C@H](C)[C@@H](COC=O)NC(=O)[C@H]1O[C@@H](n2ccc(N)nc2=O)[C@H](O)[C@@H]1O	none (no result: A549 tox, Nrf2 block)
O=C(Nc1cccc(C(F)(F)F)c1)c1ccc(F)c(S(=O)(=O)N2CCc3ccccc3C2)c1	TGFb inhibitor 11.2µM (no result: Nrf2 block)
CCOc1cc(C(=O)NC(C)Cc2cccs2)cc(OCC)c1OCC (centres undefined)	none
NC(=O)N=Nc1c2[nH]c3ccccc3nc-2c2ccccc12	A549 tox inconclusive, Nrf2 block 10µM
N#Cc1c(-c2ccco2)cc(-c2ccccc2)[nH]c1=O	Nrf2 ARE act 2.5µM, TGFb inhibitor inconclusive
N#Cc1c(N)nc(SCc2ccccc2)c(C#N)c1-c1ccco1	TGFb inhibitor inconclusive, A549 tox inconclusive, Nrf2 block 12µM
CC1(c2nnc(-c3ccccc3)o2)CC(c2c(Cl)cccc2Cl)=NO1 (centres undefined)	Nrf2 block 23µM
O=C(c1cc(COc2cccc(C(F)(F)F)c2)on1)N1CCC(c2ccncc2)CC1	TGFb inhibitor inconclusive, Nrf2 block 13µM
C=CCN1C(=O)/C(=C\c2ccc(OC(=O)c3ccco3)c(OC)c2)SC1=S	none
Cn1cccc1Cc1nnc(SCC(=O)NCc2ccccc2Cl)n1-c1ccc(F)cc1	none
C=CCN1C(=O)/C(=C/c2ccc(OC(C)=O)c(OCC)c2[N+](=O)[O-])SC1=S	TGFb inhibitor 7.1µM
COc1ccc(/C=C/C(=O)Nc2ccc(C)c(S(=O)(=O)N3CCOCC3)c2)cc1	Nrf2 block 23µM
CSCCOC(=O)COc1ccc(/C=N/NC(=O)c2nn(C)cc2Cl)cc1	none
Cc1[nH]nc2c1-c1nc3ccccc3nc1C(C)(C)C2	A549 tox 15µM, Nrf2 block 15µM
Cc1cc(C)c2c(n1)sc1c(O)cc(=O)[nH]c12	Nrf2 block inconclusive
COC(=O)C1=C(N)Oc2cc(C)n(C)c(=O)c2C1c1ccc(Cl)c(Cl)c1 (centres undefined)	none
O=C(/C=C/c1cccc([N+](=O)[O-])c1)NCCSCc1ccc(Cl)cc1Cl	TGFb inhibitor 13µM
